In PubChem BioAssay:
The source made the active and inactive calls. Cut-off read from the data, not from the text of the source, unless noted: active = inhibition above about 33%; inactive = the rest.

What was measured:
[1] = target: Nuclear receptor coactivator 3 (Homo sapiens) (UniProt Q9Y6Q9); experiment: NCOA3 GAL4-fusion reporter inhibition – cell-based, luminescence, quadruplicate, confirmation (AID 588792;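 active = mean inhibition over 43.08%, the solvent-only control mean plus 3 SD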;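 note: 0% = DMSO treated cells and 100% = gossypol at 36 µM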); conditions: HEK293 GAL4-SRC3 luciferase reporter, at 3.6 µM, stronger effect = higher value
Chain of Nuclear receptor coactivator 3 (Homo sapiens) (Q9Y6Q9 whole entry, looked up, the tested form may be a part): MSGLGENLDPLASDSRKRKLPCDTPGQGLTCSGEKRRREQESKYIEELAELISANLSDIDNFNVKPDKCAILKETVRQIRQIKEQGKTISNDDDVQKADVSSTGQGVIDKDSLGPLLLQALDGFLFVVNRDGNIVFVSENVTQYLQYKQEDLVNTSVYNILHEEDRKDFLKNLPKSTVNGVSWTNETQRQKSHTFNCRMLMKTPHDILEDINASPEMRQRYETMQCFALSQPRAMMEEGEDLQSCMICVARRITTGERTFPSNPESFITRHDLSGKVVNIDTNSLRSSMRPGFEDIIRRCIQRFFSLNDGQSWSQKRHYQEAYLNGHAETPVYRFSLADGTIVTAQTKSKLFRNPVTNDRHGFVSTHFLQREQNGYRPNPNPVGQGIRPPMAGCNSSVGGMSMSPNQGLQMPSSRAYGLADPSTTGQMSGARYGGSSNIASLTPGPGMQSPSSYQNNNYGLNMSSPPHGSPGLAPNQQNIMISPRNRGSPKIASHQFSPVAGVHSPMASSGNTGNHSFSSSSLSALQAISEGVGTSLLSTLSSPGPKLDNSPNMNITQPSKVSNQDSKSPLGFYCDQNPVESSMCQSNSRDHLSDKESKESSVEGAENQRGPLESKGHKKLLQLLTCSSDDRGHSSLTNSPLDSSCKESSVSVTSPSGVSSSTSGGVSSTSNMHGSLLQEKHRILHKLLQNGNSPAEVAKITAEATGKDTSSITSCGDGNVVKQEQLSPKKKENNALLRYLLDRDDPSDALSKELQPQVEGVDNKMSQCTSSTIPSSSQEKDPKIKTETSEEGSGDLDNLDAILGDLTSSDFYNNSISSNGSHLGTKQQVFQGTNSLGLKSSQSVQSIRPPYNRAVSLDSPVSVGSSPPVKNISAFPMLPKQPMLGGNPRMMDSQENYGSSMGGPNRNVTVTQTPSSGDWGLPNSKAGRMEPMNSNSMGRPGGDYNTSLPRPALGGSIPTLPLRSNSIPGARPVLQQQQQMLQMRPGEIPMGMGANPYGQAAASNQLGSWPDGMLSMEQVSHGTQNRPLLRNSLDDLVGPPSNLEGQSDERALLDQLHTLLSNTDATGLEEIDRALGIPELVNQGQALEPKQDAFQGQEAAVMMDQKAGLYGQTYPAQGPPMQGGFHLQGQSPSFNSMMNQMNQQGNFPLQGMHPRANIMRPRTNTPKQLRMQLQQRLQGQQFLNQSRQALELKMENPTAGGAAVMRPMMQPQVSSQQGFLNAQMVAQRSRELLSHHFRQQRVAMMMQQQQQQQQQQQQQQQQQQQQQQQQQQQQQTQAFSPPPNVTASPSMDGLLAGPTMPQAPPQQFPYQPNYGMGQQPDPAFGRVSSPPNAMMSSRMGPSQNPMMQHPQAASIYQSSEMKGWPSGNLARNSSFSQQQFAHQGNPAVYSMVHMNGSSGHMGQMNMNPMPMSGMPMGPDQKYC

[2] = system: transactivating tegument protein VP16 (Human herpesvirus 1), Gal4-VP16 luciferase reporter; experiment: repression of VP16-driven luciferase reporter – cell-based, luminescence, high throughput, counter-screen for SRC3 inhibitor project (AID 588794; in the data active = inhibition above about 30%); conditions: mammalian cells, at 3.6 µM, stronger effect = higher value
[3] = StAR promoter reporter inhibitors, counter-screen for LRH-1 inverse agonist project, cell-based, luminescence, high throughput (AID 651611; in the data active = inhibition above about 28%); conditions: StAR promoter luciferase reporter counterscreen, at 3.6 µM, stronger effect = higher value
[4] = target: Nuclear receptor subfamily 5 group A member 2 (Homo sapiens) (UniProt O00482); experiment: NR5A2 activity suppression in reporter cells – cell-based, luminescence, confirmation (AID 651613; in the data active = inhibition above about 42%;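 note: HEK293T cells co-transfected with LRH-1 and StAR promoter luciferase reporter; 0% = vehicle wells and 100% = parental cells lacking receptor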); conditions: cell-based LRH-1 luciferase reporter, inverse agonism; at 3.6 µM; stronger effect = higher value
Chain of Nuclear receptor subfamily 5 group A member 2 (Homo sapiens) (O00482 whole entry, looked up): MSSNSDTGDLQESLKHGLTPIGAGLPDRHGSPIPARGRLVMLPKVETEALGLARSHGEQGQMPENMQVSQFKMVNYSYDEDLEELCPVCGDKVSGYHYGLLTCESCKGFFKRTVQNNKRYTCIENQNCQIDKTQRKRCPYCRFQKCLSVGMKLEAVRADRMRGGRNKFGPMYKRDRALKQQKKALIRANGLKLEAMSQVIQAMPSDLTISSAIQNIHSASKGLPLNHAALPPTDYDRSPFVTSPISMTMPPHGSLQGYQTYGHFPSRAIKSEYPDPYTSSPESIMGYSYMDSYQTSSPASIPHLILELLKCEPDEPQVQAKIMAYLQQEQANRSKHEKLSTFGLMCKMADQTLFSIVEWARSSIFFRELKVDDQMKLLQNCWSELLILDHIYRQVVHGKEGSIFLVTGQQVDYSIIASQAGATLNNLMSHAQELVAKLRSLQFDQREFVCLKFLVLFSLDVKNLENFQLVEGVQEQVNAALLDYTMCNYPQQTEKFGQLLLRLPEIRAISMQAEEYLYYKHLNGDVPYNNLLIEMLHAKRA

[5] = target: Steroidogenic factor 1 (Homo sapiens) (UniProt Q13285); experiment: inverse agonism at SF1 nuclear receptor – cell-based, luminescence, high throughput, counter-screen for LRH-1 inverse agonist project (AID 651614; in the data active = inhibition above about 44%;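 note: cells cotransfected with StAR promoter reporter and SF1 expression vector; 0% = vehicle on cells with receptor and 100% = vehicle on cells lacking receptor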); conditions: cell-based SF1 luciferase reporter, at 3.6 µM, stronger effect = higher value
Chain of Steroidogenic factor 1 (Homo sapiens) (Q13285 whole entry, looked up, the tested form may be a part): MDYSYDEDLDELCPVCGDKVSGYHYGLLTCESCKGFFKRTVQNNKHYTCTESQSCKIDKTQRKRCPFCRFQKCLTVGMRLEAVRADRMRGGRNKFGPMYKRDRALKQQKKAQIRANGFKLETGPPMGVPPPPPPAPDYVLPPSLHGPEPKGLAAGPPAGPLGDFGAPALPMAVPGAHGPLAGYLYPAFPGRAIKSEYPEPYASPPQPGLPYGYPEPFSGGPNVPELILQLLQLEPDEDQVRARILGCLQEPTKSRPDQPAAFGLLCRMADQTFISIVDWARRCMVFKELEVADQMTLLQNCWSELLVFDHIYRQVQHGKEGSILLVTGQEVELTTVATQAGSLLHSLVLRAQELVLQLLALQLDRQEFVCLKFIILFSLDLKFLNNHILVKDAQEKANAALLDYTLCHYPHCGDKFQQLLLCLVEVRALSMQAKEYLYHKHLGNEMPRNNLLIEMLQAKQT

[6] = compounds suppressing VP16-driven luciferase signal – cell-based, luminescence, high throughput, counter-screen for LRH-1 inverse agonist project (AID 651615); conditions: Gal4-VP16 luciferase reporter cells, at 3.6 µM, stronger effect = higher value
[7] = system: transactivating tegument protein VP16 (Human herpesvirus 1); experiment: compounds suppressing VP16-driven luciferase signal – cell-based, luminescence, single concentration, counter-screen for SRC2 inhibitor project (AID 652007; in the data active = inhibition above about 36%); conditions: cell-based VP16 transactivation luciferase reporter, at 8.9 µM, stronger effect = higher value
[8] = target: Nuclear receptor coactivator 2 (Homo sapiens) (UniProt Q15596); experiment: inhibition of GAL4-SRC2 driven luciferase expression – cell-based, luminescence, HEK293, triplicate, confirmation (AID 652008;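 active = mean inhibition above 46.5%, the solvent-only control mean plus 3 SD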;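 note: 0% = DMSO-treated cells and 100% = Gossypol at 36 µM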); conditions: HEK293 GAL4-SRC2 luciferase reporter, at 8.9 µM, stronger effect = higher value
Chain of Nuclear receptor coactivator 2 (Homo sapiens) (Q15596 whole entry, looked up, the tested form may be a part): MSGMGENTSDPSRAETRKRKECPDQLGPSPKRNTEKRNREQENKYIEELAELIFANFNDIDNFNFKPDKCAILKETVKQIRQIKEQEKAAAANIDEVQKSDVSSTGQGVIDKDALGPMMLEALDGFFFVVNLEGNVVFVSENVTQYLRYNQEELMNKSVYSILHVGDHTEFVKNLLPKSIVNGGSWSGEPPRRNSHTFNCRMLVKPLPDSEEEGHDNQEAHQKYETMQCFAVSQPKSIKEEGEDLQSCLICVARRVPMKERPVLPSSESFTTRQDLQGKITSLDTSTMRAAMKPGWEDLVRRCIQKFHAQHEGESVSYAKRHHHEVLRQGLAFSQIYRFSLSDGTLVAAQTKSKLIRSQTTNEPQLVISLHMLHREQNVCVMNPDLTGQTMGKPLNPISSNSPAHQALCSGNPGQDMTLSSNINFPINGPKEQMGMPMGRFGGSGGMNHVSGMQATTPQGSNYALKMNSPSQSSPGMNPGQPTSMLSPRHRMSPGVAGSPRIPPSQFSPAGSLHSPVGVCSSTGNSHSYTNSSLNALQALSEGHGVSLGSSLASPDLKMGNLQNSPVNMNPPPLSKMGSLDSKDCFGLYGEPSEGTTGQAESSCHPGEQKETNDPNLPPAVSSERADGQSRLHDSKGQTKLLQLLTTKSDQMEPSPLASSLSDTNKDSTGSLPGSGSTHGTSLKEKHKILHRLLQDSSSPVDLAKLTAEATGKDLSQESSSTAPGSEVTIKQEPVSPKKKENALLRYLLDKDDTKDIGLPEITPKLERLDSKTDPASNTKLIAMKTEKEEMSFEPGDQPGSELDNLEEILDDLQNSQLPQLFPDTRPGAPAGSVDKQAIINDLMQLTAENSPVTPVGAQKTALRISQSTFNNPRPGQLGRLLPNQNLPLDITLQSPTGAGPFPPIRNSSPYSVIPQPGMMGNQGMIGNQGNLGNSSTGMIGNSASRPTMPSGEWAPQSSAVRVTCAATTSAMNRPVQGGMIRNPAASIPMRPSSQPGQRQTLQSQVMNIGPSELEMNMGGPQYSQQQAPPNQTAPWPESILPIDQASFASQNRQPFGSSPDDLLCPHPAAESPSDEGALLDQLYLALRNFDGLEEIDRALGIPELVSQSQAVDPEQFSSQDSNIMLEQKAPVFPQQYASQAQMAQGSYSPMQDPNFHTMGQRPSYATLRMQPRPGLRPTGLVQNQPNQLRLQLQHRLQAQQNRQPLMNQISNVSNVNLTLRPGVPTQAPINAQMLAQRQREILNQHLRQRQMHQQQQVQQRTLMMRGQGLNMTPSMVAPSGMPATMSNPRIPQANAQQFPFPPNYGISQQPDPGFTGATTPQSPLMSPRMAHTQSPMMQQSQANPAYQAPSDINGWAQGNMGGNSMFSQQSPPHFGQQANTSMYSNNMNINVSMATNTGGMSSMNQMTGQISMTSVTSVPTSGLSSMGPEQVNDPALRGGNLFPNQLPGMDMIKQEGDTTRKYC

Measured: inhibition

CCOc1ccc(Nc2cc(C)nc(-n3nc(C)cc3C)n2)cc1
active: [3] 46.8% | [4] 52.9% | [5] 64.8% | [6] 57.4%
inactive: [1] 32.9% | [2] 8.98% | [7] -8.07% | [8] 16.3%

CCN(CC)c1ccc(/C=N/NC(=O)c2c(Cl)cnn2C)c(O)c1
active: [1] 64.2% | [2] 72.8% | [3] 83% | [4] 96.4% | [5] 79.9% | [6] 60.9%

CC(C)CCOc1cccc(OCC(=O)Nc2ccncc2)c1
active: [2] 35.9% | [4] 61% | [5] 60.3% | [6] 58.9%
inactive: [1] -1.73% | [3] 21.4% | [7] 27.6% | [8] 38%

O=C(CCl)N(c1ccccc1)C1CCCCC1
active: [3] 43.5% | [4] 70.4% | [5] 66.2% | [7] 55.6% | [8] 57.8%
inactive: [1] 30.5% | [2] -7.5% | [6] 16.5%

Cc1ccc(CSC(Nc2ccc(F)cc2)=C(C#N)C#N)cc1
active: [4] 59.8% | [5] 59.9% | [6] 45%
inactive: [1] 4.71% | [2] 28.5% | [3] 19.4% | [7] 12.8% | [8] 31.9%

Cc1ccc(NC2=C(N3CCCCC3)C(=O)c3ccccc3C2=O)cc1
inactive: [1] -30.8% | [2] -15% | [3] -37.9% | [4] 12.3% | [5] -5.93% | [6] -11.3%

CCOC(=O)C(=CNc1ccc(NC2=NCC(C)S2)cc1)C(=O)OCC (stereo not given)
active: [1] 60.3% | [4] 69.1% | [5] 70.9% | [6] 36.8%
inactive: [2] 24.9% | [3] -39.4%

Cc1cc(C)c(S(=O)(=O)/N=C2\C=C(Nc3ccc(C(=O)O)cc3)C(=O)c3ccccc32)c(C)c1
active: [3] 40.8% | [4] 61.8% | [5] 61% | [6] 43.8%
inactive: [1] 12.8% | [2] 11.8% | [7] 6.44% | [8] 1.79%

CC[C@@H](C(=O)[C@@H](C)[C@@H](O)[C@H](C)CCc1ccc(C)c(O)c1C(=O)O)[C@H]1O[C@](CC)([C@H]2CC[C@](O)(CC)[C@H](C)O2)C[C@@H]1C
active: [2] 58% | [3] 60.5% | [4] 51.9% | [5] 61.2% | [6] 60%
inactive: [1] 26.4%

O=C(N/N=C/c1c(O)ccc2ccccc12)c1[nH]ncc1Br
active: [1] 58.8% | [2] 53.9% | [3] 77.2% | [4] 95.8% | [5] 83.8% | [6] 73.6%
